The supplement of paper PMC11732987, “Enantioselective OTUD7B fragment discovery through chemoproteomics screening and high-throughput optimisation” (Communications Chemistry, 2025)

Legend:
Assay in all cases: log2 ratio of Biotin-Ahx-Ub-VS probe labelling (fragment/DMSO); higher = less target engagement (more negative = stronger competition), active = hit call of the paper (q ≤ 0.05, log2 ratio ≤ -1)
Details in all cases: compound concentration: 200 uM; treatment time: 3 h
USP19 = target: T1, USP19 (UniProt O94966)
T1 sequence (whole entry): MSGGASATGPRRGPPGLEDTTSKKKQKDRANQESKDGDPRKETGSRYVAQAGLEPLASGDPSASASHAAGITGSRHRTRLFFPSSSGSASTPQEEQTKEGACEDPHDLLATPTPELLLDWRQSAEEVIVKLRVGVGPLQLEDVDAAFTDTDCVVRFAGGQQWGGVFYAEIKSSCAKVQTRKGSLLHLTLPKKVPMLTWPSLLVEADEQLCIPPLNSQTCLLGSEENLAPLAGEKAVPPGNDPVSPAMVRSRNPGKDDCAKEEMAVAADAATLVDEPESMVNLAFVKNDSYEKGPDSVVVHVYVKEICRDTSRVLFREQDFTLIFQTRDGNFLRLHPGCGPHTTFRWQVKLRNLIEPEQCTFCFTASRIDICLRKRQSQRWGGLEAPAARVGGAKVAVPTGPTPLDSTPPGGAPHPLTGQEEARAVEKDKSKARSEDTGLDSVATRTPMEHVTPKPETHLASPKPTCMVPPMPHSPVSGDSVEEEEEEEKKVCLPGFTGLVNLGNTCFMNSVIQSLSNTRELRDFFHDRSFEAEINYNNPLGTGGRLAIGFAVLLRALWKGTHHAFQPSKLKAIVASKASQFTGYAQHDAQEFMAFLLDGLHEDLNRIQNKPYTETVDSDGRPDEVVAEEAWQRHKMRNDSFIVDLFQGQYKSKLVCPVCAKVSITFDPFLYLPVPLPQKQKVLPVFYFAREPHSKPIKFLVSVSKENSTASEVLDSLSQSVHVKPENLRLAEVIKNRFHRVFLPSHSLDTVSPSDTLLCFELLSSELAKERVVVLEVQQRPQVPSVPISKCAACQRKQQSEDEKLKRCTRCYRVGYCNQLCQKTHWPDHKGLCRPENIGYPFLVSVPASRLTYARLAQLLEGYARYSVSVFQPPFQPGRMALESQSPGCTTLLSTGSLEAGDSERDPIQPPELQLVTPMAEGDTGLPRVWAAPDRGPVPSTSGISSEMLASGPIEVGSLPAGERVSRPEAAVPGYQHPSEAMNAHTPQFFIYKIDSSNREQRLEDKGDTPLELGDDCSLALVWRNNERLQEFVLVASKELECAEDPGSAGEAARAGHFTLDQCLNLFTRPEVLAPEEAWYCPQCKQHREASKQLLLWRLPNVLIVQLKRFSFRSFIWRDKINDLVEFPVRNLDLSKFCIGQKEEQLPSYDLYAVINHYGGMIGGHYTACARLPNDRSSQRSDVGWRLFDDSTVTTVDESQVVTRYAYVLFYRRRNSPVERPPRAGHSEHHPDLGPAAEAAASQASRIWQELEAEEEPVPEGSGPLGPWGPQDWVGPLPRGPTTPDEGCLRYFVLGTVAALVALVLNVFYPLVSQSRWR
Method in brief: (§1)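 Triplicate samples of HEK293T lysate, 495 µg each, received fragment at 200 µM or vehicle for 3 h, followed by Biotin-Ahx-Ub-VS (0.5 µM final) for 1 h. After NeutrAvidin enrichment of labelled DUBs and LysC/trypsin digestion, peptides were run by diaPASEF LC-MS/MS. The values are average log2 fragment/vehicle ratios from global-median-normalised Spectronaut label-free quantities, tested by unpaired t-test on proteins having ≥2 unique peptides.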

USP22 = target: T2, USP22 (UniProt Q9UPT9)
T2 sequence (whole entry): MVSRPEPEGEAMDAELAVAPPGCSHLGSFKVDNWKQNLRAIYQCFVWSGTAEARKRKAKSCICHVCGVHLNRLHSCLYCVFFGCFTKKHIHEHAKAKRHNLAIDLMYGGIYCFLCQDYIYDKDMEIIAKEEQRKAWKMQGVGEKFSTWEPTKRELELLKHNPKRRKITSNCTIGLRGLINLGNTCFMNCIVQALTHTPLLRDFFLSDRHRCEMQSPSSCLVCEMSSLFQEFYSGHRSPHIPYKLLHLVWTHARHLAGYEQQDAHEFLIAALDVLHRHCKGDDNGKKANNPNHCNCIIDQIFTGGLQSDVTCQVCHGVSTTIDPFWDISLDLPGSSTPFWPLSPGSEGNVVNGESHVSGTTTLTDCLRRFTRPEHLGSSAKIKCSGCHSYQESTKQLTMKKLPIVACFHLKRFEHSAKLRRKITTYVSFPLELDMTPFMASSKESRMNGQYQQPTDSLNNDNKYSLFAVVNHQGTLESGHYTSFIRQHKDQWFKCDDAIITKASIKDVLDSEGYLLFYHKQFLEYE
Method in brief: as §1

USP24 = USP24 (UniProt Q9UPU5)
Method in brief: as §1

USP25 = target: T3, USP25 (UniProt Q9UHP3)
T3 sequence (whole entry): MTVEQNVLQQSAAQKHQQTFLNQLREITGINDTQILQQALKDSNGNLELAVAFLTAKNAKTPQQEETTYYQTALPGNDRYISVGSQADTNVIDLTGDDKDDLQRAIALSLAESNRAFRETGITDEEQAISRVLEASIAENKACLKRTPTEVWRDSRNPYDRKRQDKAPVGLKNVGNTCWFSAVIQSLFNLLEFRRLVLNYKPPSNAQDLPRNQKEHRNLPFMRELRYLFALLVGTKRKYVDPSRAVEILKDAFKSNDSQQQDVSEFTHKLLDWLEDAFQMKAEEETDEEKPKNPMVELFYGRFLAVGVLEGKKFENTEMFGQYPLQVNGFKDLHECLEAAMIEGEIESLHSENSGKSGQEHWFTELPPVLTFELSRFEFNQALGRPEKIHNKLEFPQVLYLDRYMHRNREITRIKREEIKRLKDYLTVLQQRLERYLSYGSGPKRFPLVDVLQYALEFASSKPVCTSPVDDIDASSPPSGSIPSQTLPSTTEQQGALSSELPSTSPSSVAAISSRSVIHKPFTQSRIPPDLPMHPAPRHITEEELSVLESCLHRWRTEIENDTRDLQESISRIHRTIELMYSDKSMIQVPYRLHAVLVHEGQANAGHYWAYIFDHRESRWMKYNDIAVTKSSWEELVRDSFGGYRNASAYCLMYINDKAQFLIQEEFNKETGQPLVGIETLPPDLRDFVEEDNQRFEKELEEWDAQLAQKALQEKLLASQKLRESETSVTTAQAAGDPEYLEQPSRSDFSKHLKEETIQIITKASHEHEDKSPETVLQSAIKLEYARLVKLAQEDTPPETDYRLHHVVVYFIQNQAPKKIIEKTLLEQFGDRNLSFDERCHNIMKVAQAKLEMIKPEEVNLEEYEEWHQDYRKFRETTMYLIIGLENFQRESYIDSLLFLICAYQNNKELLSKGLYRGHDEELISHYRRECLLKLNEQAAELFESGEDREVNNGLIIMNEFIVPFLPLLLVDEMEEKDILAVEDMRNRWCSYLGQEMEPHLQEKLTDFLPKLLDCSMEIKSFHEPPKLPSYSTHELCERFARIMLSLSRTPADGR
Method in brief: as §1

USP28 = target: T4, USP28 (UniProt Q96RU2)
T4 sequence (whole entry): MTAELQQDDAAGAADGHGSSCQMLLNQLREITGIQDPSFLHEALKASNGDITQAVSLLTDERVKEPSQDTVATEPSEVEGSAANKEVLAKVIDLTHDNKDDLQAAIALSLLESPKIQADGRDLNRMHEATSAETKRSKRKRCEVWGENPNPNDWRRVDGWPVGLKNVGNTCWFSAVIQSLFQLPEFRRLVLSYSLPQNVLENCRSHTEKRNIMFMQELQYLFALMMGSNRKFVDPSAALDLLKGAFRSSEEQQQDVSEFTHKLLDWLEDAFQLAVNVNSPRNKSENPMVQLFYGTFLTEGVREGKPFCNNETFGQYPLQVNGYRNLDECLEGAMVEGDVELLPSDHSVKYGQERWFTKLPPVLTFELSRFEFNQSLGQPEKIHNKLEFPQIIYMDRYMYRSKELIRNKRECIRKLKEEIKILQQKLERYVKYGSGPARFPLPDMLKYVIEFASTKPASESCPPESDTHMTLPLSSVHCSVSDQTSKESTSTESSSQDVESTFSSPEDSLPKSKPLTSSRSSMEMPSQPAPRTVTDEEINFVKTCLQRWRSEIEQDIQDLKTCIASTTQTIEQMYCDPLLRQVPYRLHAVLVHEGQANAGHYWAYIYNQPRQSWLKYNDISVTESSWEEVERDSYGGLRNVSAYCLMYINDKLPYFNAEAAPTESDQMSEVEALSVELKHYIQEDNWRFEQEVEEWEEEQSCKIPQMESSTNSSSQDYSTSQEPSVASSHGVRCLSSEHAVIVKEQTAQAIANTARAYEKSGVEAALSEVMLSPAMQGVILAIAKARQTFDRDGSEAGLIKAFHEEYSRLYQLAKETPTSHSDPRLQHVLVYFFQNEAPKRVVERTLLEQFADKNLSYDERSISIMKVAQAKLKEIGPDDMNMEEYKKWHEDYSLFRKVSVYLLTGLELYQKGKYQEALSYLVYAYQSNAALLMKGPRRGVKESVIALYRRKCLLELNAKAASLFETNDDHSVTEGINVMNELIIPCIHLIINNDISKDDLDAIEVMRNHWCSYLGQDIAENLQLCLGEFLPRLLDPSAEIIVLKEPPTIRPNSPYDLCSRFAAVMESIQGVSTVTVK
Method in brief: as §1

Measured: log2 ratio of Biotin-Ahx-Ub-VS probe labelling

Chain of USP24 (Q9UPU5 whole entry): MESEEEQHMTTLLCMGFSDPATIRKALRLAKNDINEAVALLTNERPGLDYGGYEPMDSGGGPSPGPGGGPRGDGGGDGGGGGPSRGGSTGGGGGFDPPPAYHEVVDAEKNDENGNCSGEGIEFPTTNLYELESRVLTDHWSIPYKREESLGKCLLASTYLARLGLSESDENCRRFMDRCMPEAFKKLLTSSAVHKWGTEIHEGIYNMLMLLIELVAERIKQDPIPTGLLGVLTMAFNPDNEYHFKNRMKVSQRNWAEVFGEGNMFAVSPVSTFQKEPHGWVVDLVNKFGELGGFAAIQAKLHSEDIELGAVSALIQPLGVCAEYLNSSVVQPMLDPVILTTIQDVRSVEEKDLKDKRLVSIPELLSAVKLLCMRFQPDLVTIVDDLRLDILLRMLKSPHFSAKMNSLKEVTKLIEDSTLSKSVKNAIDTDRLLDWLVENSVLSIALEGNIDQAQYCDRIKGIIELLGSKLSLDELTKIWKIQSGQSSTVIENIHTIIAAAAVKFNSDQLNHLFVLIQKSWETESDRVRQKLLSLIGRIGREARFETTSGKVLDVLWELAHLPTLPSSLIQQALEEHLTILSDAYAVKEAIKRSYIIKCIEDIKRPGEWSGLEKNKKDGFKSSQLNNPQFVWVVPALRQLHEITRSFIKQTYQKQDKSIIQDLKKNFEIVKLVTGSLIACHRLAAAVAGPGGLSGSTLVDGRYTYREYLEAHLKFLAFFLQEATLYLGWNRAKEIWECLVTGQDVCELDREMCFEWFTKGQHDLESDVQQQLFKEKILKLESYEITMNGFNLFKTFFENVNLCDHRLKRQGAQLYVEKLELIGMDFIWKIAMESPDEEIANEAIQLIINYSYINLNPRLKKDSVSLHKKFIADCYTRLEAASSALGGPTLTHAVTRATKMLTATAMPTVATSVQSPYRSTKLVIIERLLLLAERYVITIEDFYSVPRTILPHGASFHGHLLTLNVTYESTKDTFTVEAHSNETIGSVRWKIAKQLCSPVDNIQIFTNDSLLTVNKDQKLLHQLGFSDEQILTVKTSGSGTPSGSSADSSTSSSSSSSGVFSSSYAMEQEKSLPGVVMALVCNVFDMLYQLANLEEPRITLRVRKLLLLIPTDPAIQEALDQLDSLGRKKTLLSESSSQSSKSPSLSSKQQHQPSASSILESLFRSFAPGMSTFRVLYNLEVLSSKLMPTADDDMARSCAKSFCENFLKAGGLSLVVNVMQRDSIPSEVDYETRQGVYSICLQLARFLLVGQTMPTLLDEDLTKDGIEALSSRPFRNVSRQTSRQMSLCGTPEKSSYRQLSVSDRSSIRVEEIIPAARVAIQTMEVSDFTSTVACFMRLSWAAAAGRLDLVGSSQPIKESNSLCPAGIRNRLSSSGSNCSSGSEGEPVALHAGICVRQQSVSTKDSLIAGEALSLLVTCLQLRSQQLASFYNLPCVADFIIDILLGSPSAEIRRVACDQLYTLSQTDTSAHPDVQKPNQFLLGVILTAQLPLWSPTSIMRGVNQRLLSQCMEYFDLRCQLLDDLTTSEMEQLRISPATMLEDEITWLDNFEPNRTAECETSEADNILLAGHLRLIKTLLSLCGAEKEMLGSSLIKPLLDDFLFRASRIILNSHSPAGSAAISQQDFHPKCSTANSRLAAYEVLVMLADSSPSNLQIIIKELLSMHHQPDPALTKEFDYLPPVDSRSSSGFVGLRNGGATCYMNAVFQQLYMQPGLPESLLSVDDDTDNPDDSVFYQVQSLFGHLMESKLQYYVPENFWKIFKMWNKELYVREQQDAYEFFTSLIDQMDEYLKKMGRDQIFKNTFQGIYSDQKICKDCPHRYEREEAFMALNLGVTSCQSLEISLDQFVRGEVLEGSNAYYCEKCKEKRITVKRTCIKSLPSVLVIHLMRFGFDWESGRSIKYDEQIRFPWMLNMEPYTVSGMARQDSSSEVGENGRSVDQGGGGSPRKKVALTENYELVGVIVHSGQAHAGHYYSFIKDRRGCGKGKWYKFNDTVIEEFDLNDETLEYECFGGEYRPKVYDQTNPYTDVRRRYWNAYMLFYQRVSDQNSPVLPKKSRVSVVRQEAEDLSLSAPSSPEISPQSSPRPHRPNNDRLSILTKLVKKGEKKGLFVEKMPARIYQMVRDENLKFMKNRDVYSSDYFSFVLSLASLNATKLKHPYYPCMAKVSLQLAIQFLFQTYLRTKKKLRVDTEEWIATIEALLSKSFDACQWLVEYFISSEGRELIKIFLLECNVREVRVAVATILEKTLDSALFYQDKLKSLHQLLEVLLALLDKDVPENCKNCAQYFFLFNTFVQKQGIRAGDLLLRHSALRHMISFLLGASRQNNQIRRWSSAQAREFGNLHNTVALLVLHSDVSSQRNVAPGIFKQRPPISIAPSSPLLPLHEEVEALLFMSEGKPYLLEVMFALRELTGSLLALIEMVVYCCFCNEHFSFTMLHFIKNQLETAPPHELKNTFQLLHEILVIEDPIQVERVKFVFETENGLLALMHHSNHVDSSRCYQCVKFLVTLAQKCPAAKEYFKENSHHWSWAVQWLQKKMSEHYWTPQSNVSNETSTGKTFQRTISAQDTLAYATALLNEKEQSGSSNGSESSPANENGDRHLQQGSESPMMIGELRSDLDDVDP

Cc1cc(CC(C)NC(=O)CCl)n[nH]1 (stereo not given)
inactive: USP19 -0.257 | USP22 0.128 | USP24 -0.17 | USP25 -0.198 | USP28 -0.332
